Measured values taken from PubChem BioAssay (NCI).
About 83,000 compounds went through this panel and 20% of them were active in at least one assay; those are over-represented in the sample as a whole.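 For each line, cells grew in 96-well plates with the test compound present at a single concentration for 48 hours.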 Active and inactive are the calls of the source. How the source made its calls: active means growth percent below 10; inactive means the rest.

Columns and labels:
Assay in all cases: NCI-60 one-dose screen, 48 h (100 = growth as untreated, 0 = no growth, -100 = all killed)
Details in all cases: 10 µM unless noted
SK-MEL-2 melanoma = tested on: SK-MEL-2 melanoma
EKVX NSCLC = tested on: EKVX NSCLC
SN12C renal = tested on: SN12C renal
UO-31 renal = tested on: UO-31 renal
TK-10 renal = tested on: TK-10 renal
ACHN renal = tested on: ACHN renal
CAKI-1 renal = tested on: CAKI-1 renal
A498 renal = tested on: A498 renal
CCRF-CEM leukemia = tested on: CCRF-CEM leukemia
MOLT-4 leukemia = tested on: MOLT-4 leukemia
SR leukemia = tested on: SR leukemia
RPMI-8226 leukemia = tested on: RPMI-8226 leukemia
OVCAR-8 ovarian = tested on: OVCAR-8 ovarian
OVCAR-5 ovarian = tested on: OVCAR-5 ovarian
OVCAR-4 ovarian = tested on: OVCAR-4 ovarian
SK-OV-3 ovarian = tested on: SK-OV-3 ovarian
IGROV1 ovarian = tested on: IGROV1 ovarian
OVCAR-3 ovarian = tested on: OVCAR-3 ovarian
HS 578T breast = tested on: HS 578T breast
NCI/ADR-RES ovarian = tested on: NCI/ADR-RES ovarian

Measured: growth

O=[N+]([O-])c1cc(/C=N/Nc2nc(N/N=C/c3ccc(Cl)c([N+](=O)[O-])c3)nc(N3CCCCC3)n2)ccc1Cl
active: RPMI-8226 leukemia -18.3% | OVCAR-3 ovarian -7.45%
inactive: SK-MEL-2 melanoma 80.7% | EKVX NSCLC 78% | SN12C renal 72.3% | UO-31 renal 47.5% | TK-10 renal 93.8% | ACHN renal 35.2% | CAKI-1 renal 72.4% | A498 renal 108% | CCRF-CEM leukemia 61.3% | MOLT-4 leukemia 42.3% | SR leukemia 63.2% | OVCAR-8 ovarian 31% | OVCAR-5 ovarian 108% | OVCAR-4 ovarian 86.9% | SK-OV-3 ovarian 98.8% | IGROV1 ovarian 52.7% | HS 578T breast 53.8% | NCI/ADR-RES ovarian 30.2%

COc1ccc(C2CC(c3ccc(Nc4nc(NCCO)nc(N5CCOCC5)n4)cc3)=Nc3c(N)nc(N)nc3N2)cc1 (stereo not given)
inactive: SK-MEL-2 melanoma 107% | EKVX NSCLC 107% | SN12C renal 96.9% | UO-31 renal 93.7% | TK-10 renal 115% | ACHN renal 102% | CAKI-1 renal 94.3% | A498 renal 87.9% | CCRF-CEM leukemia 105% | MOLT-4 leukemia 102% | SR leukemia 105% | RPMI-8226 leukemia 108% | OVCAR-8 ovarian 99.8% | OVCAR-5 ovarian 109% | OVCAR-4 ovarian 104% | SK-OV-3 ovarian 109% | IGROV1 ovarian 105% | OVCAR-3 ovarian 101% | HS 578T breast 91.6% | NCI/ADR-RES ovarian 107%

Cn1cc(CNc2nc3ccc(OC/C(=C/F)CN)cc3o2)ccc1=O
inactive: SK-MEL-2 melanoma 114% | EKVX NSCLC 98.4% | SN12C renal 99.8% | UO-31 renal 93.1% | TK-10 renal 107% | ACHN renal 105% | CAKI-1 renal 91% | A498 renal 102% | CCRF-CEM leukemia 107% | MOLT-4 leukemia 104% | SR leukemia 117% | RPMI-8226 leukemia 110% | OVCAR-8 ovarian 111% | OVCAR-5 ovarian 101% | OVCAR-4 ovarian 106% | SK-OV-3 ovarian 109% | IGROV1 ovarian 102% | OVCAR-3 ovarian 112% | HS 578T breast 103% | NCI/ADR-RES ovarian 102%

Cc1ccc(NC(=O)c2ccc(CN3CCN(C)CC3)cc2)cc1Oc1ccc(-c2[nH]nc3ncnc(N)c23)cc1
inactive: SK-MEL-2 melanoma 103% | EKVX NSCLC 107% | SN12C renal 96.4% | UO-31 renal 85.3% | TK-10 renal 110% | ACHN renal 101% | CAKI-1 renal 92.5% | A498 renal 94.3% | CCRF-CEM leukemia 59.5% | MOLT-4 leukemia 71.7% | SR leukemia 80.2% | RPMI-8226 leukemia 75.5% | OVCAR-8 ovarian 99.5% | OVCAR-5 ovarian 101% | OVCAR-4 ovarian 99.1% | SK-OV-3 ovarian 93.7% | IGROV1 ovarian 90% | OVCAR-3 ovarian 88.4% | HS 578T breast 82.8% | NCI/ADR-RES ovarian 100%

CNC(=O)c1cc(-c2ccc(NC(=S)Nc3cc(C(F)(F)F)cc(C(F)(F)F)c3)cc2)nc2cccnc12
inactive: SK-MEL-2 melanoma 99.3% | EKVX NSCLC 70% | SN12C renal 86.7% | UO-31 renal 59.7% | TK-10 renal 68.9% | ACHN renal 101% | CAKI-1 renal 71.4% | A498 renal 47.2% | CCRF-CEM leukemia 94.5% | MOLT-4 leukemia 88% | SR leukemia 71.8% | RPMI-8226 leukemia 93.7% | OVCAR-8 ovarian 100% | OVCAR-5 ovarian 102% | OVCAR-4 ovarian 75.3% | SK-OV-3 ovarian 102% | IGROV1 ovarian 75.9% | OVCAR-3 ovarian 106% | HS 578T breast 93.9% | NCI/ADR-RES ovarian 105%

O=C1Nc2ccccc2/C1=C/c1ccc(CO)n1-c1ccc(Cl)cc1
inactive: SK-MEL-2 melanoma 47.7% | EKVX NSCLC 63.6% | SN12C renal 65.2% | UO-31 renal 59.2% | TK-10 renal 115% | ACHN renal 56.1% | CAKI-1 renal 52.8% | A498 renal 35.4% | CCRF-CEM leukemia 33% | MOLT-4 leukemia 26.7% | SR leukemia 35.5% | RPMI-8226 leukemia 53.2% | OVCAR-8 ovarian 85.9% | OVCAR-5 ovarian 89.8% | OVCAR-4 ovarian 89.9% | SK-OV-3 ovarian 80% | IGROV1 ovarian 48.1% | OVCAR-3 ovarian 31.7% | HS 578T breast 59% | NCI/ADR-RES ovarian 33.9%

COC(=O)C1(C)CCC[C@]2(C)[C@H]3C[C@H]4C(C(C)C)=C[C@]3(CC[C@@H]12)[C@H]1[C@@H]4[C@@H](OC(=O)c2ccco2)CC[C@@H]1OC(=O)c1ccco1 (stereo not given in full)
inactive: SK-MEL-2 melanoma 107% | EKVX NSCLC 99.1% | SN12C renal 101% | UO-31 renal 101% | TK-10 renal 105% | ACHN renal 112% | CAKI-1 renal 95.8% | A498 renal 115% | CCRF-CEM leukemia 105% | MOLT-4 leukemia 103% | SR leukemia 93.4% | RPMI-8226 leukemia 99.5% | OVCAR-8 ovarian 100% | OVCAR-5 ovarian 107% | OVCAR-4 ovarian 103% | SK-OV-3 ovarian 115% | IGROV1 ovarian 99.4% | OVCAR-3 ovarian 123% | HS 578T breast 110% | NCI/ADR-RES ovarian 107%

NC(=O)c1c(NC(=O)c2ccc(F)cc2F)sc2c1CCC(=O)C2
inactive: SK-MEL-2 melanoma 102% | EKVX NSCLC 73.6% | SN12C renal 72.9% | UO-31 renal 29.3% | TK-10 renal 61.9% | CAKI-1 renal 33.9% | A498 renal 100% | CCRF-CEM leukemia 18.3% | MOLT-4 leukemia 40.6% | SR leukemia 35.8% | OVCAR-8 ovarian 44% | OVCAR-5 ovarian 24.5% | OVCAR-4 ovarian 27% | SK-OV-3 ovarian 103% | IGROV1 ovarian 50.5% | OVCAR-3 ovarian 14.8% | HS 578T breast 43.9% | NCI/ADR-RES ovarian 32.7%
active: ACHN renal 7.96% | RPMI-8226 leukemia 9.53%

COc1cc(/C=C/C(=O)c2ccc(NC(=O)CSc3nnc(-c4ccc(-c5nc6ccc(Cl)cc6[nH]5)cc4)o3)cc2)cc(OC)c1OC
inactive: SK-MEL-2 melanoma 99.2% | EKVX NSCLC 103% | SN12C renal 104% | UO-31 renal 86% | TK-10 renal 136% | ACHN renal 96.7% | CAKI-1 renal 91.2% | A498 renal 101% | CCRF-CEM leukemia 85.9% | MOLT-4 leukemia 85% | SR leukemia 48.4% | RPMI-8226 leukemia 108% | OVCAR-8 ovarian 98% | OVCAR-5 ovarian 91.3% | OVCAR-4 ovarian 102% | SK-OV-3 ovarian 99% | IGROV1 ovarian 88.3% | OVCAR-3 ovarian 84.1% | HS 578T breast 90.9% | NCI/ADR-RES ovarian 84.3%

COc1ccc2c(c1)c(-c1cc(N)n3nc(-c4cn(C)c5ccc(OC)cc45)cc3n1)cn2C
inactive: SK-MEL-2 melanoma 133% | EKVX NSCLC 107% | SN12C renal 92.4% | UO-31 renal 93.3% | TK-10 renal 121% | ACHN renal 103% | CAKI-1 renal 96.7% | A498 renal 88.8% | MOLT-4 leukemia 56.1% | OVCAR-8 ovarian 97.9% | OVCAR-5 ovarian 117% | OVCAR-4 ovarian 109% | SK-OV-3 ovarian 134% | IGROV1 ovarian 105% | OVCAR-3 ovarian 117% | HS 578T breast 110% | NCI/ADR-RES ovarian 120%
active: CCRF-CEM leukemia -8.54% | SR leukemia -12.2% | RPMI-8226 leukemia -0.83%

CS(=O)(=O)c1ncc(-c2ccccc2)cn1
inactive: SK-MEL-2 melanoma 97.6% | EKVX NSCLC 97.1% | SN12C renal 96.4% | UO-31 renal 85.1% | TK-10 renal 97.3% | ACHN renal 97.3% | CAKI-1 renal 107% | A498 renal 86.5% | CCRF-CEM leukemia 86.6% | MOLT-4 leukemia 97.2% | SR leukemia 70.9% | RPMI-8226 leukemia 108% | OVCAR-8 ovarian 99.3% | OVCAR-5 ovarian 103% | OVCAR-4 ovarian 98.6% | SK-OV-3 ovarian 108% | IGROV1 ovarian 99.5% | OVCAR-3 ovarian 90.7% | HS 578T breast 111% | NCI/ADR-RES ovarian 103%

C=C(C=O)[C@@H]1CC[C@]2(COC(C)=O)CC[C@]3(C)C(CC[C@@H]4[C@@]5(C)CC[C@H](OC(C)=O)C(C)(C)[C@@H]5CC[C@]43C)[C@@H]12 (stereo not given in full)
inactive: EKVX NSCLC 12.9% | TK-10 renal 35.5% | CCRF-CEM leukemia 10.9% | OVCAR-8 ovarian 15.3% | OVCAR-5 ovarian 15.1% | OVCAR-4 ovarian 16.2% | SK-OV-3 ovarian 50.3%
active: SK-MEL-2 melanoma -28% | SN12C renal 1.13% | UO-31 renal -94% | ACHN renal -54.3% | CAKI-1 renal -14.9% | A498 renal -41% | MOLT-4 leukemia -18.1% | SR leukemia -25.8% | RPMI-8226 leukemia -18.4% | IGROV1 ovarian -32.8% | OVCAR-3 ovarian -71.6% | HS 578T breast -11.6% | NCI/ADR-RES ovarian 1.48%

CNC(=O)c1c(NC(=O)c2cccc(C(F)(F)F)c2F)sc2c1CCC(=O)C2
active: SK-MEL-2 melanoma 8.04% | UO-31 renal -29.2% | ACHN renal 4.75% | CAKI-1 renal -30.6% | A498 renal -1.35% | MOLT-4 leukemia 7.37% | RPMI-8226 leukemia -0.669% | OVCAR-5 ovarian 4.83% | OVCAR-4 ovarian 8.78% | SK-OV-3 ovarian 4.35% | HS 578T breast 8.98% | NCI/ADR-RES ovarian 7.77%
inactive: EKVX NSCLC 13.1% | SN12C renal 10% | TK-10 renal 34.6% | CCRF-CEM leukemia 13.6% | SR leukemia 20% | OVCAR-8 ovarian 16.8% | IGROV1 ovarian 10.5% | OVCAR-3 ovarian 12.5%

Cc1ccc(-n2cc(/C=C/C(=O)c3ccc(O)cc3)c(-c3ccc(S(C)(=O)=O)cc3)n2)cc1
inactive: SK-MEL-2 melanoma 101% | EKVX NSCLC 91.4% | SN12C renal 63.5% | UO-31 renal 76.4% | TK-10 renal 117% | ACHN renal 67.7% | CAKI-1 renal 73.4% | A498 renal 99.2% | CCRF-CEM leukemia 48.8% | MOLT-4 leukemia 34.8% | SR leukemia 55.1% | RPMI-8226 leukemia 47.9% | OVCAR-8 ovarian 87.5% | OVCAR-5 ovarian 95.7% | OVCAR-4 ovarian 98.7% | SK-OV-3 ovarian 94.9% | IGROV1 ovarian 47.7% | OVCAR-3 ovarian 22.7% | HS 578T breast 96.2% | NCI/ADR-RES ovarian 33.6%
